From PubChem BioAssay (NCATS)
Inconclusive results are not listed. Active and inactive are the calls of the source. Calls follow the shape of the dose curve; as a rule, active = well fitted curve in the direction sought with a large enough effect; inconclusive = small, poorly fitted or top-dose-only effect, or another doubt; inactive = no such curve, though single readings can be large; an effect the other way counts as inactive or inconclusive.

Columns and labels:
[1] = Quantitative High-Throughput drug screen in 47 multiple myeloma cell lines against the NCATS MIPE library collection: KMM1_JCRB cell viability assay (AID 1918960); also: nearly all actives have a fitted effect of over 30% in size
Outline: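 Viability screen: myeloma cells (500/well) incubated 48 h at 37 °C, humidified 5% CO2, with pinned library compounds; CellTiter-Glo added, luminescence read; DMSO wells set 100%, medium-only wells 0%.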

[2] = Quantitative High-Throughput drug screen in 47 multiple myeloma cell lines against the NCATS MIPE library collection: KHM11_PLB cell viability assay (AID 1918962); also: nearly all actives have a fitted effect of over 35% in size
Outline: (§1)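 qHTS of the MIPE 4.0 collection: 500 myeloma cells/well, 48 h drug exposure at 37C in 5% CO2, then CellTiter-Glo for 5 min at room temperature before luminescence reading.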

[3] = Quantitative High-Throughput drug screen in 47 multiple myeloma cell lines against the NCATS MIPE library collection: JIM3_ECACC cell viability assay (AID 1918963; also: nearly all actives have a fitted effect of over 35% in size)
Outline: as §1

[4] = Quantitative High-Throughput drug screen in 47 multiple myeloma cell lines against the NCATS MIPE library collection: JIM1_ECACC cell viability assay (AID 1918964)
Outline: (§2)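 CellTiter-Glo luminescence (ATP) after 48 h compound exposure, 37C/5% CO2; 500 cells/well; MIPE 4.0 approved/investigational drugs pinned in; DMSO = 100%, media only = 0% viability.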

[5] = Quantitative High-Throughput drug screen in 47 multiple myeloma cell lines against the NCATS MIPE library collection: INA6_PLB cell viability assay (AID 1918965; also: nearly all actives have a fitted effect of over 55% in size)
Outline: (§3)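 Luminescent ATP measurement with CellTiter-Glo gives viability, scaled between DMSO-only wells (100%) and media-only wells (0%). Cells, 500 per well, faced library compounds for 48 hours at 37C.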

[6] = Quantitative High-Throughput drug screen in 47 multiple myeloma cell lines against the NCATS MIPE library collection: JJN3_DSMZ cell viability assay (AID 1918966; also: nearly all actives have a fitted effect of over 50% in size)
Outline: as §2

[7] = Quantitative High-Throughput drug screen in 47 multiple myeloma cell lines against the NCATS MIPE library collection: H1112_PLB cell viability assay (AID 1918967; also: nearly all actives have a fitted effect of over 30% in size)
Outline: as §2

[8] = Quantitative High-Throughput drug screen in 47 multiple myeloma cell lines against the NCATS MIPE library collection: Karpas25_ECACC cell viability assay (AID 1918968; also: nearly all actives have a fitted effect of over 35% in size)
Outline: as §2

[9] = Quantitative High-Throughput drug screen in 47 multiple myeloma cell lines against the NCATS MIPE library collection: KMS27_JCRB cell viability assay (AID 1918970); also: nearly all actives have a fitted effect of over 30% in size
Outline: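 CellTiter-Glo luminescence after 48 h drug exposure at 37 °C; 500 cells/well, 1536-well format, pin-tool compound addition; DMSO = 100%, media-only = 0% viability.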

[10] = Quantitative High-Throughput drug screen in 47 multiple myeloma cell lines against the NCATS MIPE library collection: Karpas417_ECACC cell viability assay (AID 1918961); details: Karpas417 myeloma viability, CellTiter-Glo ATP luminescence, 48 h; viability (% of DMSO): at 45.8 µM (top of the series)
Outline: as §3

Measured: Potency
Potency is read from the fitted curve at half-maximal effect.

CCc1ccc(OCc2ccccc2C(=O)Nc2ccc3nc(C)cc(N)c3c2)cc1
active: [1] 2.64 µM | [2] 2.35 µM | [3] 2.64 µM | [4] 2.64 µM | [5] 2.64 µM | [6] 6.62 µM | [7] 2.96 µM | [8] 1.32 µM | [9] 1.87 µM

O=C(CCCCCCC(=O)Nc1ccccc1)NO
active: [1] 1.32 µM | [2] 7.43 µM | [3] 5.9 µM | [4] 2.35 µM | [5] 0.935 µM | [6] 3.32 µM | [8] 1.48 µM

CC=CCC(C)C(O)C1C(=O)NC(CC)C(=O)N(C)CC(=O)N(C)C(CC(C)C)C(=O)NC(C(C)C)C(=O)N(C)C(CC(C)C)C(=O)NC(C)C(=O)NC(C)C(=O)N(C)C(CC(C)C)C(=O)N(C)C(CC(C)C)C(=O)N(C)C(C(C)C)C(=O)N1C (stereo unspecified)
inactive: [1]

CC1(C)O[C@H]2C[C@@H]3[C@H]4CCC5=CC(=O)C=C[C@]5(C)[C@@]4(F)[C@@H](O)C[C@]3(C)[C@]2(C(=O)CO)O1
active: [10] 0.0118 µM
inactive: [1] | [3] | [4] | [5] | [6]

CO[C@H]1C=CC=C(C)C(=O)NC2=CC(=O)C(NCCN(C)C)=C(C[C@@H](C)C[C@H](OC)[C@@H](O)[C@@H](C)C=C(C)[C@@H]1OC(N)=O)C2=O
active: [1] 0.0526 µM | [2] 0.0372 µM | [3] 0.0743 µM | [4] 0.0209 µM | [5] 0.0235 µM | [6] 0.0296 µM | [7] 3.32 µM | [9] 0.0264 µM

O=C(O)c1ccc(-c2c[nH]c3ncc(-c4ccccc4)cc23)cc1C1CCCC1
inactive: [1]

Cc1ccc(Nc2cc(-c3cccc(N4C(=O)c5ccccc5C4=O)c3)ncn2)cc1NS(C)(=O)=O
active: [1] 18.7 µM | [10] 4.69 µM | [3] 18.7 µM | [5] 16.6 µM | [6] 18.7 µM | [7] 18.7 µM | [8] 11.8 µM

CC=C(C)C(=O)O[C@H]1C(C)=C[C@]23C(=O)[C@@H](C=C(CO)[C@@H](O)[C@]12O)[C@H]1[C@@H](C[C@H]3C)C1(C)C
active: [1] 11.8 µM | [10] 0.209 µM | [2] 3.72 µM | [3] 18.7 µM | [5] 0.0066 µM | [7] 0.526 µM | [9] 9.35 µM

Clc1ccc(-c2nc3sccn3c2C=NOCc2ccc(Cl)c(Cl)c2)cc1
not listed: [3] | [4] | [9]
inactive: all other assays above

COc1cc(NC(=O)c2ccc(-c3ccc(Cl)cc3)o2)cc(OC)c1
active: [1] 16.6 µM | [10] 2.96 µM | [2] 14.8 µM | [3] 11.8 µM | [5] 8.33 µM | [7] 2.96 µM | [8] 2.96 µM

C=C1C(=O)[C@@]23C(CC[C@@H]1[C@H]2O)[C@@]12CO[C@]3(O)[C@@H](O)[C@@H]1C(C)(C)CC[C@@H]2O (stereo partly specified)
active: [1] 2.35 µM | [2] 5.26 µM | [3] 10.5 µM | [4] 1.05 µM | [5] 1.18 µM | [6] 2.09 µM | [7] 18.7 µM | [8] 2.35 µM | [9] 1.87 µM

CCOC1OC(=O)C[C@H]1NC(=O)[C@@H]1CCCN1C(=O)[C@@H](NC(=O)c1ccc(N)c(Cl)c1)C(C)(C)C (stereo partly specified)
inactive: [10] | [3] | [5] | [7]
active: [1] 29.6 µM

NC[C@@H]1O[C@@H](O[C@H]2[C@@H](O)[C@H](O[C@@H]3[C@@H](O)[C@@H](N)C[C@H](N)[C@H]3O[C@H]3O[C@H](CN)[C@@H](O)[C@@H](O)[C@H]3N)O[C@H]2CO)[C@H](N)[C@@H](O)[C@@H]1O
not listed: [10]
inactive: all other assays above

Cc1ccc(C(C)(O)c2nc3ccccc3s2)c(C)c1 (stereo unspecified)
inactive: [1] | [10] | [3] | [5] | [6] | [7]

CCS(=O)(=O)N1CC(CC#N)(n2cc(-c3ncnc4[nH]ccc34)cn2)C1
active: [10] 0.105 µM | [2] 11.8 µM | [3] 16.6 µM | [5] 0.418 µM | [6] 11.8 µM
inactive: [1] | [8]

Cc1cnc(C(=O)O)c[n+]1[O-]
not listed: [4] | [6]
inactive: all other assays above

Clc1ccc(C(c2ccc(Cl)cc2)n2cc[n+](CC(OCc3ccc(Cl)cc3Cl)c3ccc(Cl)cc3Cl)c2)cc1 (stereo unspecified)
active: [1] 8.33 µM | [10] 8.33 µM | [2] 10.5 µM | [3] 16.6 µM | [4] 8.33 µM | [5] 8.33 µM | [6] 20.9 µM | [7] 11.8 µM | [9] 7.43 µM

O=C1c2ccccc2-[n+]2ccc3c([nH]c4ccccc43)c21
active: [1] 3.72 µM | [2] 2.35 µM | [3] 0.59 µM | [4] 3.72 µM | [5] 1.18 µM | [6] 1.48 µM | [7] 5.26 µM | [8] 0.418 µM
